# Assay results from PubChem BioAssay (NCATS).
# Results filed as inconclusive are left out. A call without a number means that no potency is given here. Active and inactive are the calls of the source. Calls come from the whole dose curve. Bridge positions count the residues as written; N and C are the ends. Square brackets hold non-standard residues; d marks the D form. Peptide text beside a SMILES is read from it. * marks the point of attachment. Octanoyl(6-Me) = CCC(C)CCCCC(=O)*; Dab = NCC[CH](N)C(=O)O
# Assays:
# [1] = Primary qHTS for inhibitors of SARS-S pseudo-typed particle cell entry (AID 1479145); conditions: outcome: dose series up to 57.1 µM unless noted; note: nearly all actives have a fitted effect of over 45% in size
# [2] = Primary qHTS for Huh7 cytotoxicity: counterscreen for inhibitors of MERS-S pseudotyped particle cell entry (AID 1479147); conditions: outcome: dose series up to 57.1 µM unless noted
# [3] = Primary qHTS for inhibitors of MERS-S pseudo-typed particle cell entry (AID 1479149); conditions: outcome: dose series up to 57.1 µM unless noted; note: nearly all actives have a fitted effect of over 60% in size
# [4] = Primary qHTS for Vero E6 cytotoxicity: counterscreen for inhibitors of SARS-S pseudo-typed particle cell entry (AID 1479150); conditions: outcome: dose series up to 57.1 µM unless noted
# [5] = Cytotoxicity counterscreen for inhibitors of SARS-CoV-2 cell entry (AID 1645845); conditions: outcome: dose series up to 57.1 µM unless noted; note: nearly all actives have a fitted effect of over 50% in size
# Method in brief: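 After a 15 min room-temperature ATPLite 1step step, luminescence reflected ATP remaining in HEK293-ACE2 cells exposed to compound for 1 h plus 48 h at 37 C, with percent activity set by cell and no-cell controls.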
# [6] = Primary qHTS to identify inhibitors of SARS-CoV-2 cell entry (AID 1645846); conditions: SARS-CoV-2 pseudovirus cell entry assay, luminescence; activity change, negative = inhibition: at 57.1 µM (top of the series) unless noted; note: nearly all actives have a fitted effect of over 45% in size; note: potency is the fitted concentration of half-maximal effect
# Method in brief: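 HEK293-ACE2 (Expi293F, stable hACE2), 1500 cells/well, o/n 37C; cpd 23 nL pin, 1 h; MLV-PP w/ SARS-CoV-2-S (Wuhan-Hu-1, Δ19 C-term); 48 h 37C; Bright-Glo luminescence; normalized vs S-PP and bald PP.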
smiles,measurement,setting,value
CO[C@H]1C[C@@H]2CC[C@@H](C)[C@@](O)(O2)C(=O)C(=O)N2CCCC[C@H]2C(=O)O[C@H]([C@H](C)C[C@@H]2CC[C@@H](OC(=O)C(C)(CO)CO)[C@H](OC)C2)CC(=O)[C@H](C)/C=C(\C)[C@@H](O)[C@@H](OC)C(=O)[C@H](C)C[C@H](C)/C=C/C=C/C=C/1C,Potency,[1],inactive
same,Potency,[2],inactive
same,Potency,[3],inactive
same,Potency,[4],inactive
same,Potency,[5],inactive
same,"activity change, negative = inhibition",[6],-29.8% [at 27.1 µM]
O=[N+]([O-])O[C@@H]1CO[C@H]2[C@@H]1OC[C@@H]2O,Potency,[1],inactive
same,Potency,[2],inactive
same,Potency,[3],inactive
same,Potency,[4],inactive
same,Potency,[5],inactive
same,"activity change, negative = inhibition",[6],-29.2% [at 114 µM]
CCC(C)CCCCC(=O)NC(CCN)C(=O)NC(C(=O)NC(CCN)C(=O)NC1CCNC(=O)C(C(C)O)NC(=O)C(CCN)NC(=O)C(CCN)NC(=O)C(CC(C)C)NC(=O)C(Cc2ccccc2)NC(=O)C(CCN)NC1=O)C(C)O (stereo unspecified) ({Octanoyl(6-Me)}-[Dab]T[Dab][Dab][Dab]FL[Dab][Dab]T; lactam 4-C; configuration not given here),Potency,[1],inactive
same,Potency,[2],inactive
same,Potency,[3],inactive
same,Potency,[4],inactive
same,Potency,[5],inactive
same,"activity change, negative = inhibition",[6],-13.5% [at 27.1 µM]
CC(C=CC1=C(C)CCCC1(C)C)=CC=CC(C)=CC(=O)Oc1c(C)c(C)c2c(c1C)CC[C@@](C)(CCC[C@H](C)CCC[C@H](C)CCCC(C)C)O2,"activity change, negative = inhibition",[1],-3.62% [at 5.34 µM] (inactive)
same,"activity change, negative = cytotoxicity",[2],-9.73% [at 5.34 µM] (inactive)
same,outcome,[3],inactive [at 5.34 µM]
same,"activity change, negative = cytotoxicity",[4],-3.15% [at 5.34 µM] (inactive)
same,"activity change, negative = cytotoxicity",[5],-2.74% [at 5.25 µM] (inactive)
same,outcome,[6],inactive [at 5.25 µM]
Cn1c(=O)cc(N2CCC[C@@H](N)C2)n(Cc2cc(F)ccc2C#N)c1=O,Potency,[1],inactive
same,Potency,[2],inactive
same,Potency,[3],inactive
same,Potency,[4],inactive
same,Potency,[5],inactive
same,"activity change, negative = inhibition",[6],-23.7%
NCCCC[C@H](N)C(=O)O,outcome,[1],inactive [at 0.573 µM]
same,outcome,[2],inactive [at 0.573 µM]
same,outcome,[3],inactive [at 0.573 µM]
same,"activity change, negative = cytotoxicity",[4],2.08% [at 0.573 µM] (inactive)
same,"activity change, negative = cytotoxicity",[5],2.36% [at 0.702 µM] (inactive)
same,outcome,[6],inactive [at 0.702 µM]
C=C(C)C1CC=C(C)CC1 (stereo unspecified),Potency,[1],inactive
same,Potency,[2],inactive
same,Potency,[3],inactive
same,Potency,[4],inactive
same,Potency,[5],inactive
same,"activity change, negative = inhibition",[6],-21.4% [at 114 µM]
COC(=S)NCCn1c([N+](=O)[O-])cnc1C,Potency,[1],inactive
same,Potency,[2],inactive
same,Potency,[3],inactive
same,Potency,[4],inactive
same,Potency,[5],inactive
same,"activity change, negative = inhibition",[6],-22.7%
C#C[C@]1(O)CC[C@H]2[C@@H]3CCC4=C/C(=N/O)CC[C@@H]4[C@H]3CC[C@@]21CC,Potency,[1],inactive
same,Potency,[2],inactive
same,Potency,[3],inactive
same,Potency,[4],inactive
same,Potency,[5],inactive
same,"activity change, negative = inhibition",[6],-1.12%
CCCCC(=O)O,Potency,[1],inactive
same,Potency,[2],inactive
same,Potency,[3],inactive
same,Potency,[4],inactive
same,Potency,[5],inactive
same,"activity change, negative = inhibition",[6],-20.8%
O=C(O)c1cc(O)c2c(c1)[O][Bi][O]2,"activity change, negative = inhibition",[1],-20% [at 0.573 µM] (inactive)
same,"activity change, negative = cytotoxicity",[2],-1.24% [at 0.573 µM] (inactive)
same,outcome,[3],inactive [at 0.573 µM]
same,outcome,[4],inactive [at 0.573 µM]
same,outcome,[5],inactive [at 0.702 µM]
same,"activity change, negative = inhibition",[6],-27.2% [at 0.702 µM]
[2H]N[C@@H](Cc1ccccc1)C(=O)N1CCC[C@H]1C(=O)N[C@@H](CCCNC(=N)N)C(=O)N1CCC[C@H]1C(=O)NCC(=O)NCC(=O)NCC(=O)NCC(=O)N[C@@H](CC(N)=O)C(=O)NCC(=O)N[C@@H](CC(=O)O)C(=O)N[C@@H](Cc1ccccc1)C(=O)N[C@@H](CCC(=O)O)C(=O)N[C@@H](CCC(=O)O)C(=O)N[C@H](C(=O)N1CCC[C@H]1C(=O)N[C@@H](CCC(=O)O)C(=O)N[C@@H](CCC(=O)O)C(=O)N[C@@H](Cc1ccc(O)cc1)C(=O)N[C@@H](CC(C)C)C(=O)O)[C@@H](C)CC,"activity change, negative = inhibition",[1],-29.4% [at 11.4 µM] (inactive)
same,outcome,[2],inactive [at 11.4 µM]
same,"activity change, negative = inhibition",[3],-9.94% [at 11.4 µM] (inactive)
same,"activity change, negative = cytotoxicity",[4],-0.847% [at 11.4 µM] (inactive)
same,"activity change, negative = cytotoxicity",[5],2.97% [at 11.3 µM] (inactive)
same,"activity change, negative = inhibition",[6],-18.8% [at 11.3 µM]
CCCCCCCCCCCC(=O)OCN1C(=O)CCc2ccc(OCCCCN3CCN(c4cccc(Cl)c4Cl)CC3)cc21,Potency,[1],inactive
same,Potency,[2],inactive
same,Potency,[3],inactive
same,Potency,[4],inactive
same,Potency,[5],inactive
same,"activity change, negative = inhibition",[6],-17.3% [at 19 µM]
CN[C@H]1C[C@@H](N)[C@H](O)[C@@H](O[C@@H]2O[C@H](CO)[C@H](O)[C@@H]3OC4(O[C@H]23)O[C@H]([C@@H](N)CO)[C@H](O)[C@H](O)[C@H]4O)[C@@H]1O (stereo partly specified),Potency,[1],inactive
same,Potency,[2],inactive
same,Potency,[3],inactive
same,Potency,[4],inactive
same,Potency,[5],inactive
same,Potency,[6],17.8 µM (active)
CO[C@@H]1[C@@H](O[C@@H]2O[C@H](C)[C@@H](O[C@H]3C[C@@](C)(O)[C@H](O)[C@H](C)O3)[C@H](N(C)C)[C@H]2O)[C@@H](CC=O)C[C@@H](C)[C@@H](O[C@H]2CC[C@H](N(C)C)[C@@H](C)O2)/C=C/C=C/C[C@H](C)OC(=O)C[C@H]1O,Potency,[1],inactive
same,Potency,[2],inactive
same,Potency,[3],inactive
same,Potency,[4],inactive
same,Potency,[5],inactive
same,"activity change, negative = inhibition",[6],-34.9%
CO/N=C(\C(=O)N[C@@H]1C(=O)N2C(C(=O)O)=C(CSc3cnns3)CS[C@H]12)c1csc(N)n1,Potency,[1],inactive
same,Potency,[2],inactive
same,Potency,[3],inactive
same,Potency,[4],inactive
same,Potency,[5],inactive
same,"activity change, negative = inhibition",[6],-7.92%
OCCOCCOCCO,Potency,[1],inactive
same,Potency,[2],inactive
same,Potency,[3],inactive
same,Potency,[4],inactive
same,Potency,[5],inactive
same,Potency,[6],inactive
Cc1onc(-c2c(F)cccc2Cl)c1C(=O)N[C@@H]1C(=O)N2[C@@H]1SC(C)(C)[C@H]2C(=O)O,Potency,[1],inactive
same,Potency,[2],inactive
same,Potency,[3],inactive
same,Potency,[4],inactive
same,Potency,[5],inactive
same,"activity change, negative = inhibition",[6],-29.1%
C[S+](CC[C@H](N)C(=O)O)C[C@H]1O[C@@H](n2cnc3c(N)ncnc32)[C@H](O)[C@H]1O (stereo partly specified),Potency,[1],inactive
same,Potency,[2],inactive
same,Potency,[3],inactive
same,Potency,[4],inactive
same,Potency,[5],inactive
same,Potency,[6],inactive
C[C@@H]1C[C@H]2[C@@H]3C[C@H](F)C4=CC(=O)C=C[C@]4(C)[C@@]3(F)[C@@H](O)C[C@]2(C)[C@@]1(O)C(=O)COC(=O)C(C)(C)C,Potency,[1],inactive
same,Potency,[2],inactive
same,Potency,[3],inactive
same,Potency,[4],inactive
same,Potency,[5],inactive
same,Potency,[6],inactive
Cc1cccc(C)c1NC(=O)C1CCCCN1C (stereo unspecified),Potency,[1],inactive
same,Potency,[2],inactive
same,Potency,[3],inactive
same,Potency,[4],inactive
same,Potency,[5],inactive
same,"activity change, negative = inhibition",[6],-22.7%
